p53 PUMA act = mutant p53 pathway re-activators, primary screen, cell-based, SW480, luciferase, single point, HTS; SW480 PUMA-promoter luciferase, p53 mutant reactivation; activation, % at 9.98 µM; 28,000 tested, 1.5% active; in the data active = activation above about 52%; inconclusive = no clear call, values can overlap the other calls
ID4 SMM = binders of human ID4 protein, primary screen, biochemical, small molecule microarray, single point. Flag-ID4 binding, fluorescence F/B. calls only. 31,000 tested, 1.2% active. DNA-binding protein inhibitor ID-4 (Homo sapiens), P47928; call rule not given here;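 note: a binder raises fluorescence above local background on the spot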
Target sequence (P47928 whole entry, looked up): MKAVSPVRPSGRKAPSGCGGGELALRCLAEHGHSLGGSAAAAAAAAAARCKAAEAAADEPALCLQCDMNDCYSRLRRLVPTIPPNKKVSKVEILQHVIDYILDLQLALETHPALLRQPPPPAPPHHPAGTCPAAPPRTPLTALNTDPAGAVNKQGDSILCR
* hit, by the source's call; i = inactive; ? = inconclusive; . = not tested or not shown; + = active, no number. Only some compounds are listed: those with a hit (about 2.2% of all), similar ones and a draw of the others.

SMILES | p53 PUMA act | ID4 SMM
O=C(COc1ccc([N+](=O)[O-])cc1)Nc1ccc(-c2nc3ccccc3o2)cc1 | 26 | i
O=C(O)CCC(=O)Nc1cccc(C(F)(F)F)c1 | -6 | i
O=C(COc1ccc(CO)cc1Cl)Nc1ccc(F)cc1 | -24 | i
CC(C)NC(=O)N(C)C[C@@H]1Oc2ccc(N(C)C)cc2C(=O)N([C@H](C)CO)C[C@H]1C | . | i
COc1ccc(NC(=O)COc2ccccc2[N+](=O)[O-])cc1Cl | 135* | i
O=C(COc1ccccc1Cl)Nc1ccc2oc(-c3ccc(F)cc3Cl)nc2c1 | -2 | i
COc1cc(NC(=O)C(C)Oc2ccc(Cl)cc2Cl)ccc1NC(=O)c1ccco1 (stereo not given) | 67* | i
Cc1ccc(OCC(=O)Nc2cccc(-c3nnc(-c4ccccc4)o3)c2)cc1 | 119* | i
Cc1ccc(NC(=O)CSc2nnnn2-c2cccc(C(=O)O)c2)cc1C | 0 | +
C[C@@H]1CN([C@H](C)CO)C(=O)c2cc(NS(=O)(=O)c3ccccc3)ccc2O[C@@H](C)CCCCO[C@@H]1CN(C)C(=O)C1CCCCC1 | -7 | i
O=C(Nc1sc2c(c1C(=O)NCc1cccnc1)CCCC2)c1ccco1 | 29 | i
Cc1ccc2nc(SCc3nc4ccccc4n3C)[nH]c2c1 | 62* | i
Cc1ccc2[nH]c(=O)c(-c3noc(C(C)(C)C)n3)cc2c1 | 7 | i
COc1ccc(NC(=O)CSc2nnc(-c3ccc(Cl)cc3)n2C)cc1 | -13 | i
CCn1c(NCc2ccccc2O)nc2ccccc21 | 62* | i
COc1ccc(S(=O)(=O)Nc2ccc3c(c2)C(=O)N([C@@H](C)CO)C[C@H](C)[C@@H](CN(C)Cc2ccncc2)O3)cc1 | 4 | i
O=C(CS(=O)c1ccccc1[N+](=O)[O-])Nc1cccc(C(F)(F)F)c1 (stereo not given) | 71* | i
Cc1cc(N(CC(=O)Nc2ccccc2Cl)S(C)(=O)=O)ccc1Br | -3 | i
Cc1ccc(NC(=O)COc2ccc(CO)cc2Br)cc1 | -19 | i
CNC[C@@H]1Oc2c(NC(=O)c3ccc(-c4nccs4)cc3)cccc2C(=O)N([C@H](C)CO)C[C@@H]1C | 1 | i
C[C@@H]1CN([C@@H](C)CO)C(=O)c2cc(-c3ccccc3)cnc2O[C@H]1CN(C)C(=O)c1cccc(F)c1 | . | i
O=C(CSc1nc2ccccc2c(=O)[nH]1)NCCO | 1 | i
O=C(Nc1sc2c(c1C(=O)NCc1cccnc1)CCCCC2)c1ccccc1 | ? | +
COc1ccc(NC(=O)NCc2ccc(C(=O)O)cc2)c(OC)c1 | -7 | +
COc1ccc(C)cc1N(CC(=O)Nc1ccccc1C(=O)O)S(C)(=O)=O | -4 | i
SMILES | p53 PUMA act | ID4 SMM
Cc1cc2nc(SCC(=O)c3ccc(O)cc3)[nH]c2cc1C | 20 | i
Cn1c(=O)c2[nH]c(NCCN3CCOCC3)nc2n(C)c1=O | -7 | +
O=S(=O)(c1cccc(F)c1)N1CCN(Cc2ccc(OCCO)cc2)CC1 | . | i
CN(C)CCCSC(=N)N | 2 | i
Cc1cc2nc(SCc3nc4ccccc4[nH]3)[nH]c2cc1C | ? | i
COc1cc(Cl)c(C)cc1NC(=O)Cc1ccccc1[N+](=O)[O-] | -5 | i
c1ccc(-c2nn3c(C4COc5ccccc5O4)nnc3s2)cc1 (stereo not given) | 59* | i
O=C(CCN1C(=O)c2ccccc2C1=O)Nc1ccc(-c2nc3ccccc3[nH]2)cc1 | 20 | i
COc1cccc(C#Cc2ccc3c(c2)O[C@@H](CN(C)C)[C@H](C)CN([C@@H](C)CO)S3(=O)=O)c1 | . | i
C[C@H](CO)N1C[C@H](C)[C@H](CN(C)C(=O)c2cccc(F)c2)Oc2ncc(-c3ccccc3)cc2C1=O | . | +
CCOC(=O)c1c(NC(=O)CN2C(=O)c3ccccc3C2=O)sc2c1CCC(C)C2 (stereo not given) | 31 | i
C=C[C@@]1(C)C[C@@H](O)C2=C([C@H]1O)[C@H](OC(C)=O)CC1[C@](C)(C(=O)OC)CC[C@H](O)[C@]21C (stereo not given in full) | 14 | .
COc1cc2oc(-c3ccc(O)cc3)cc(=O)c2c(O)c1OC | -17 | i
CC(C)(C)C(=O)CSc1nnc(-c2ccco2)o1 | 70* | i
COc1ccccc1OCC(=O)Nc1oc(-c2ccccc2)c(-c2ccccc2)c1C#N | -13 | +
Cc1c(C(=O)C2C(=O)C(=O)N(Cc3cccnc3)C2c2ccc(F)cc2)cnn1-c1ccccc1 (stereo not given) | 6 | i
O=C(CSc1ccc2ccccc2n1)c1ccc2c(c1)OCCO2 | -3 | i
C[C@H](CO)N1C[C@H](C)[C@H](CN(C)C(=O)Nc2cccc3ccccc23)Oc2ccc(NC(=O)NC3CCCCC3)cc2CC1=O | -14 | i
COc1cc(NC(=O)COc2ccccc2[N+](=O)[O-])ccc1NC(=O)c1cccs1 | -12 | i
Clc1cccc(C=NC=Nc2cccc(Cl)c2)c1 | 73* | i
CN(Cc1nc(-c2ccncc2)no1)S(=O)(=O)c1ccc(Br)cc1 | 1 | i
C[C@H]1CN([C@@H](C)CO)C(=O)c2cc(C3=CCCCC3)cnc2O[C@H]1CN(C)C(=O)Cc1ccncc1 | 11 | .
COc1cccc(C=NC=Nc2cccc(OC)c2)c1 | 38 | i
COc1ccccc1NC(=O)N(C)C[C@@H]1OCc2cnnn2CCCC(=O)N([C@H](C)CO)C[C@@H]1C | 3 | i
COc1ccc(C(=O)NCC(=O)Nc2cc(OC)ccc2OC)cc1 | 1 | +
SMILES | p53 PUMA act | ID4 SMM
Cc1cccnc1NC(=S)Nc1ccc(S(N)(=O)=O)cc1 | 66* | i
Cc1ccc(OCC(=O)Nc2cccc(-c3nc4ccccc4[nH]3)c2)cc1 | 10 | i
Cc1cc(OCC(=O)Nc2ncn[nH]2)ccc1Cl | 78* | i
C[C@H](O)C#Cc1cnc2c(c1)C(=O)N([C@@H](C)CO)C[C@@H](C)[C@H](CN(C)Cc1cccc(C(=O)O)c1)O2 | -12 | i
C[C@H]1CCCCO[C@@H](CN(C)C(=O)Nc2ccccc2)[C@@H](C)CN([C@@H](C)CO)C(=O)c2cc(NC(=O)c3ccncc3)ccc2O1 | 3 | +
C[C@H]1CN([C@@H](C)CO)C(=O)c2cc(-c3cccc(F)c3)cnc2O[C@H]1CN(C)Cc1ccccc1 | . | i
Cc1ccc(-c2nc3ccccc3[nH]2)cc1NC(=O)COc1ccc(C(C)C)cc1 | 1 | i
Cn1c(NCc2cc(Br)ccc2O)nc2ccccc21 | ? | i
C[C@H](CO)N1C[C@H](C)[C@@H](CN(C)C(=O)c2ccccc2)OCCCC[C@H](C)Oc2ccc(NS(C)(=O)=O)cc2C1=O | -2 | +
COc1ccccc1-c1ccc2c(c1)O[C@H](CN(C)C(=O)c1ccncc1)[C@H](C)CN([C@@H](C)CO)S2(=O)=O | 4 | .
Cc1ccc(NC(=O)CSc2nc3sc4c(c3c(=O)[nH]2)CCCC4)cc1[N+](=O)[O-] | -8 | i

Source: PubChem BioAssay
